Molecules are shown by their SMILES. Records with an inconclusive call do not appear. The source made the active and inactive calls. Unless noted, calls follow the shape of the full dose curve.

Test [1] has as its target Lysosomal acid glucosylceramidase (Homo sapiens) (UniProt P04062). Put plainly: Glucocerebrosidase-p2 (AID 348; in the data active = potency below about 10 µM; also: potency is read from the fitted curve at half-maximal effect). The settings on record: purified GBA, blue fluorogenic substrate, 40 min. The essentials:
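Compounds titrated from 0.6 nM upwards against 0.2 nM enzyme in pH 5.9 citric acid/KH2PO4, taurocholate, tween-20; blue fluorogenic substrate 80 uM, 40 min room temperature, stopped and read Ex 365/Em 440 for AC50.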

Test [2] in a line: AP1 Signaling Pathway (AID 357; active = well fitted curve in either direction with a large enough effect, not every such curve was filed as active;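 also: ME-180 reporter cells stimulated with EGF at its EC50 level; % is scaled to controls: 0 for no effect and ±100 for the full control effect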). The settings on record: ME-180 AP-1-bla reporter, EGF-induced, beta-lactamase ratio, 5 h; at 7.69 µM (top of the series) unless noted. In a few lines:
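Modulation of EGF-driven AP-1 transcription was assessed with a beta-lactamase reporter in ME-180 cells. Compound and EC50 EGF were co-incubated 5 hours at 37 °C before 2.5-hour CCF4 loading at room temperature and dual-emission reading.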

In test [3] the target is Cytochrome P450 1A2 (Homo sapiens) (UniProt P05177). Put plainly: p450-cyp1a2 (AID 410). Also: potency is read from the fitted curve at half-maximal effect.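 As to activity change, negative = inhibition: -100% = full effect of reference inhibitor.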 The settings on record: recombinant CYP1A2, luciferin-ME demethylation, luminescence; series mostly up to 57 µM. In a few lines:
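Luminescent readout of luciferin formed from Luciferin-ME by human CYP1A2; data normalized against complete inhibition by 57 uM furafylline. Enzyme 20nM, substrate 100uM at Km, 100mM KPO4 buffer, 60 min reaction at room temperature.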

Test [4] is described as follows: Stat Signaling Pathway (AID 446; active = well fitted curve in either direction with a large enough effect, not every such curve was filed as active;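 also: ME-180 cervical cancer cells given 40 pM IL-6 alongside compound; SIE-controlled beta-lactamase reporter measured as 460/530 nm FRET emission ratio; % is scaled to controls: 0 for no effect and ±100 for the full control effect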). The settings on record: ME-180 SIE beta-lactamase reporter, IL-6 stimulated, 5 h; at 7.69 µM (top of the series) unless noted. The essentials: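 ME-180 cells carrying a SIE-driven beta-lactamase reporter are stimulated with 40 pM IL-6 for 5 h at 37C in the presence of compound. The 460/530 nm FRET substrate ratio is read after 2.5 h at RT. Data are normalised to 300 pM IL-6 and to 125 nM JAK inhibitor controls.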

Test [5] addresses Glucocorticoid receptor (Homo sapiens) (UniProt P04150). The test is described as follows: GR-EFC Redistribution (AID 451). Also: potency is read from the fitted curve at half-maximal effect. The settings on record: CHO-K1 GR-EFC translocation, beta-gal luminescence, 2 h. The essentials: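 CHO-K1 cells stably expressing nuclear-localized β-gal enzyme acceptor and GR fused C-terminally to the enzyme donor fragment; ligand-driven nuclear translocation restores β-gal by complementation. Compounds titrated up to 46 uM final, 2 h at 37 °C; luminescence read.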

In test [6] the target is Mitogen-activated protein kinase 10 (Mus musculus) (UniProt Q61831). The test is described as follows: JNK3 AlphaScreen Assay (AID 530; active = well fitted curve in either direction with a large enough effect, not every such curve was filed as active;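 also: kinase came from lysate of stimulated human HepG2 cells; signal reports phosphorylation of biotinylated GST-cJun 1-79 at Ser73 with 10 µM ATP; % is scaled to controls: 0 for no effect and ±100 for the full control effect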). The settings on record: JNK3 lysate, c-Jun phosphorylation; series mostly up to 57.1 µM. The essentials: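 Inhibitors reduce antibody binding to phosphorylated biotin-cJun, lowering AlphaScreen luminescence. Lysates from HepG2 cells pre-activated by IL-1beta plus TNF-alpha supplied JNK3; compounds were titrated.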
A general note: Alpha assays give light when donor and acceptor beads are brought close together.

Test [7] addresses 3',5'-cyclic-AMP phosphodiesterase 4B (Homo sapiens) (UniProt Q07343). Put plainly: qHTS Assay for Inhibitors of PDE-IV (AID 607; active = well fitted activation curve with a large enough effect in the main read-out, with a control signal flat, not every such curve was filed as active; also: % of control where 0% means no effect). The settings on record: HEK293 ACTOne CNG channel cells, membrane potential fluorescence; series mostly up to 22.9 µM. In a few lines:
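HEK293 ACTOne cells with CNG channel (1000/well), endogenous PDE4; membrane potential dye, compounds up to 22.9 uM final. Fluorescence Ex 535/Em 590; RO 20-1724 (100 uM final) as reference.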

Test [8] concerns the target Cytochrome P450 3A4 (Homo sapiens) (UniProt P08684). The test is described as follows: qHTS Assay for Inhibitors and Substrates of Cytochrome P450 3A4 (AID 884; active = well fitted curve in the direction sought with a large enough effect; an effect the other way counts as inactive or inconclusive; also: nearly all actives have a fitted effect of over 50% in size; also: potency is read from the fitted curve at half-maximal effect). The settings on record: recombinant CYP3A4, Luciferin-PPXE luminescence; series mostly up to 57.1 µM. The essentials:
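20 nM human CYP3A4 with 25 uM Luciferin-PPXE (at KM) in 200 mM KPO4, preincubated 10 min with compound; NADPH regeneration started a 60 min RT reaction. Luciferin detected by luminescence, normalized to 57 uM ketoconazole as full inhibition.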

For test [9], the target named is Cytochrome P450 2C19 (Homo sapiens) (UniProt P33261). The test is described as follows: qHTS Assay for Inhibitors and Substrates of Cytochrome P450 2C19 (AID 899; active = well fitted curve in the direction sought with a large enough effect; an effect the other way counts as inactive or inconclusive; also: potency is read from the fitted curve at half-maximal effect; nearly all actives have a fitted effect of over 60% in size). The settings on record: recombinant CYP2C19, luciferin-H EGE luminescence; series mostly up to 57.1 µM. In a few lines:
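Human CYP2C19 (5nM) with Luciferin-H EGE at 10uM (its KM) in 50mM KPO4 was preincubated with compound for 10 min at 37C. NADPH regeneration started a 60 min 37C reaction. Luciferin was read by luminescence, normalized to 57uM ketoconazole.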
In general terms: In qHTS, concentration-response curves come from the screen itself.

Test [10] in a line: qHTS Assay for Lipid Storage Modulators (AID 1519). The settings on record: Drosophila S3 cells, BODIPY lipid droplet/cell ratio, laser cytometry, cells loaded with oleic acid; for activity change, negative = inhibition: at 57.5 µM (top of the series). The essentials: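 Cells seeded at 5,000 per well were treated with compounds over a concentration series and loaded with oleic acid (400 uM, as added). Lipid droplet fluorescence (488 nm excitation, 500-530 nm channel) was read by laser-scanning cytometry and normalized to 20 uM Triacsin C.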

Test [11] can be described thus: Primary qHTS for small molecule stabilizers of the endoplasmic reticulum resident proteome: Secreted ER Calcium Modulated Protein (SERCaMP) assay (AID 1508630; active = well fitted curve in the direction sought with a large enough effect; an effect the other way counts as inactive or inconclusive; also: % is scaled to controls: 0 for no effect and ±100 for the full control effect). The settings on record: SH-SY5Y GLuc-SERCaMP (Gaussia luciferase released on ER calcium loss) secretion, thapsigargin, luminescence; series mostly up to 38.4 µM. In a few lines:
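GLuc-SERCaMP-expressing SH-SY5Y cells, pretreated 16 h with compound, are challenged with thapsigargin to empty ER calcium stores; after 4 h, coelenterazine is added directly to the medium and luminescence is imaged.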

Test [12] concerns the target Cytochrome P450 3A4 (Homo sapiens) (UniProt P08684). The test is described as follows: qHTS Assay for Activators of Cytochrome P450 3A4 (AID 885; active = well fitted curve in the direction sought with a large enough effect; an effect the other way counts as inactive or inconclusive; also: nearly all actives have a fitted effect of over 65% in size; also: potency is read from the fitted curve at half-maximal effect). The settings on record: recombinant CYP3A4, Luciferin-PPXE luminescence, 60 min; series mostly up to 57.1 µM. In a few lines:
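Human CYP3A4 (20 nM) with Luciferin-PPXE at 25 uM (its KM) in 200 mM KPO4; 10 min compound preincubation, then NADPH regeneration and 60 min reaction at RT. Luciferin read by luminescence; normalized to 57 uM ketoconazole full inhibition.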

The target in test [13] is Cytochrome P450 2D6 (Homo sapiens) (UniProt P10635). Put plainly: qHTS Assay for Inhibitors and Substrates of Cytochrome P450 2D6 (AID 891; active = well fitted curve in the direction sought with a large enough effect; an effect the other way counts as inactive or inconclusive; also: potency is read from the fitted curve at half-maximal effect; nearly all actives have a fitted effect of over 60% in size). The settings on record: recombinant CYP2D6, luciferin-ME EGE luminescence; series mostly up to 57.1 µM. In a few lines:
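Human CYP2D6 (5 nM) with 30 uM Luciferin-ME EGE (at Km) in 100 mM KPO4, compound preincubated 10 min, then NADPH regeneration system for 60 min at room temperature. Luciferin read by luminescence; normalized to 1.43 uM quinidine.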

[14] abbreviates: measured here: cell count channel max response.
The mark [15] stands for this setting: measured here: lipid channel max response.

3',5'-cyclic-AMP phosphodiesterase 4B (Homo sapiens), sequence (Q07343 whole entry, looked up): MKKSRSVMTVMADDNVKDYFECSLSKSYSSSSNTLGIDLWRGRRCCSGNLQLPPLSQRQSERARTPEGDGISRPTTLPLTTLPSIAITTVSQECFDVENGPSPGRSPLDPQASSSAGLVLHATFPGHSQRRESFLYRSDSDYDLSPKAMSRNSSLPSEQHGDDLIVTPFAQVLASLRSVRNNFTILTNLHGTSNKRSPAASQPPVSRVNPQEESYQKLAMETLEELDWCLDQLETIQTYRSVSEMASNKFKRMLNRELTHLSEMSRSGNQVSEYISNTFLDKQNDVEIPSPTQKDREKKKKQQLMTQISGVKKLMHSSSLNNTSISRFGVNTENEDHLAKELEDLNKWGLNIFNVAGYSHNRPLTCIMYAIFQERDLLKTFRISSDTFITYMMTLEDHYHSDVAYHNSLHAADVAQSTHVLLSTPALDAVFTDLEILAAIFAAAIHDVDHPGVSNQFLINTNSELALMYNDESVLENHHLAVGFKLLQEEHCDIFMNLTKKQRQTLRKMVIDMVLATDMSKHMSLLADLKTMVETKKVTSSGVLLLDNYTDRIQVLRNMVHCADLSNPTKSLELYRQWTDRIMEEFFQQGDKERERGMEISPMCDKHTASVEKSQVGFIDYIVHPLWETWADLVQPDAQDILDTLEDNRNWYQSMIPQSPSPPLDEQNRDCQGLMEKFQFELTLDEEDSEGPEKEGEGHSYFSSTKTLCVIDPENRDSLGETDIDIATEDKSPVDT
Cytochrome P450 3A4 (Homo sapiens), sequence (P08684 whole entry, looked up): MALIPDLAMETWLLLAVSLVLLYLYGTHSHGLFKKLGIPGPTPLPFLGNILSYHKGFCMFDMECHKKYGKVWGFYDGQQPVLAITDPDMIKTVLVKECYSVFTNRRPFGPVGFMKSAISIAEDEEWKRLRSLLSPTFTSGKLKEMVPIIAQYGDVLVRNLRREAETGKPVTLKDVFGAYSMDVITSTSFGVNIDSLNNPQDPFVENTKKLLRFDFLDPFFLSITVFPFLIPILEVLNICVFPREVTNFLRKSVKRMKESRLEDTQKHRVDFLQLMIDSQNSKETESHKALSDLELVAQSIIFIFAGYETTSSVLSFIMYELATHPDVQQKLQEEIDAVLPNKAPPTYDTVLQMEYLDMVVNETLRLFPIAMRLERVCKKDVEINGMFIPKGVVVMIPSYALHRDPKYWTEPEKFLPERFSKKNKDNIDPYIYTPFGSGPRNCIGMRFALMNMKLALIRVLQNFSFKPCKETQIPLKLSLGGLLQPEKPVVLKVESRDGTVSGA
Lysosomal acid glucosylceramidase (Homo sapiens), sequence (P04062 whole entry, looked up): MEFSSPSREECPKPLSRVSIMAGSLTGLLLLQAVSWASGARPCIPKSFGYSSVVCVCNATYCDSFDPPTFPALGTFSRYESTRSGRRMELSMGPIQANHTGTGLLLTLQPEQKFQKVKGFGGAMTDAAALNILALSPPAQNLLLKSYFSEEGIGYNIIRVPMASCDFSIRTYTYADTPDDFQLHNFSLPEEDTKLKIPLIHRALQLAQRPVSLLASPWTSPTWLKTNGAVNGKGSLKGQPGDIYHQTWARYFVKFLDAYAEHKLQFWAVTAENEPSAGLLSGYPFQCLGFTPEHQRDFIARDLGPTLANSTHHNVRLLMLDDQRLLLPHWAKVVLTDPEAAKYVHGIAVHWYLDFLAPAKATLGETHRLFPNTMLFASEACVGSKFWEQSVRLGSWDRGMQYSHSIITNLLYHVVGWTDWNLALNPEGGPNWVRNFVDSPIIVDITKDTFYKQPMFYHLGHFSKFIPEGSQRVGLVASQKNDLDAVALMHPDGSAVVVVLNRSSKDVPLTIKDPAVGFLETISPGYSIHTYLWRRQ
Cytochrome P450 1A2 (Homo sapiens), sequence (P05177 whole entry, looked up): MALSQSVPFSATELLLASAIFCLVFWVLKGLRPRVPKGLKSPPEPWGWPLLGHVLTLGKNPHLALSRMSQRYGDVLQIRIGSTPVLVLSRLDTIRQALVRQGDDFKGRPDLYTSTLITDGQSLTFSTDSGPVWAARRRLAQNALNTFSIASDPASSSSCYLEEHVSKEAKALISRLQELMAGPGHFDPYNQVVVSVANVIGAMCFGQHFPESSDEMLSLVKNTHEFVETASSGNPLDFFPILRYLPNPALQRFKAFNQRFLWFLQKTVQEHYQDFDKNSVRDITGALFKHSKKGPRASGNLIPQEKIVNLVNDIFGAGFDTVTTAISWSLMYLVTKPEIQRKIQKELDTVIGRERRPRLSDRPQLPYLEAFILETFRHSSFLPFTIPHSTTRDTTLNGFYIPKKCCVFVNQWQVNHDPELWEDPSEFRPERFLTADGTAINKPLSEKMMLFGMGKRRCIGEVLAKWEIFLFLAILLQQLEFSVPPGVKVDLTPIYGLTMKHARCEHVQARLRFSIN
Glucocorticoid receptor (Homo sapiens), sequence (P04150 whole entry, looked up, the tested form may be a part): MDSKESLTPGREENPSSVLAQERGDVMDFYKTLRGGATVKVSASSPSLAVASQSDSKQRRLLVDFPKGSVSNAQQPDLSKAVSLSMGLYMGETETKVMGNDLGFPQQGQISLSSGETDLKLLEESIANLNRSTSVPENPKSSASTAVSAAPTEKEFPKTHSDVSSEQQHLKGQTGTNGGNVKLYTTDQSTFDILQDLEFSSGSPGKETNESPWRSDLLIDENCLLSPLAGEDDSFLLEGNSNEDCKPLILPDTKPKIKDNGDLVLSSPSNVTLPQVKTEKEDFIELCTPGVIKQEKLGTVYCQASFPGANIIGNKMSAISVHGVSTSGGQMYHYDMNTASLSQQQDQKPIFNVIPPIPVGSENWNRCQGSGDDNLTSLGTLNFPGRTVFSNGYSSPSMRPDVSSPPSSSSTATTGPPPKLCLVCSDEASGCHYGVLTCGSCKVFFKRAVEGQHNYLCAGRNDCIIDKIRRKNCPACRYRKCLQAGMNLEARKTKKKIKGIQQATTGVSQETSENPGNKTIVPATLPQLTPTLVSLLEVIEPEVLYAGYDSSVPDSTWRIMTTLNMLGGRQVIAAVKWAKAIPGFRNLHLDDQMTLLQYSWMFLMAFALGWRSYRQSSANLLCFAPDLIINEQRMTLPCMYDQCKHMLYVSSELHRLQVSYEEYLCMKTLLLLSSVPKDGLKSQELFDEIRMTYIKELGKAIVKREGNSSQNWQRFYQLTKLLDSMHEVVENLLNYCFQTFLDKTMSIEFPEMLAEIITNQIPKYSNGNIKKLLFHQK
Cytochrome P450 2D6 (Homo sapiens), sequence (P10635 whole entry, looked up): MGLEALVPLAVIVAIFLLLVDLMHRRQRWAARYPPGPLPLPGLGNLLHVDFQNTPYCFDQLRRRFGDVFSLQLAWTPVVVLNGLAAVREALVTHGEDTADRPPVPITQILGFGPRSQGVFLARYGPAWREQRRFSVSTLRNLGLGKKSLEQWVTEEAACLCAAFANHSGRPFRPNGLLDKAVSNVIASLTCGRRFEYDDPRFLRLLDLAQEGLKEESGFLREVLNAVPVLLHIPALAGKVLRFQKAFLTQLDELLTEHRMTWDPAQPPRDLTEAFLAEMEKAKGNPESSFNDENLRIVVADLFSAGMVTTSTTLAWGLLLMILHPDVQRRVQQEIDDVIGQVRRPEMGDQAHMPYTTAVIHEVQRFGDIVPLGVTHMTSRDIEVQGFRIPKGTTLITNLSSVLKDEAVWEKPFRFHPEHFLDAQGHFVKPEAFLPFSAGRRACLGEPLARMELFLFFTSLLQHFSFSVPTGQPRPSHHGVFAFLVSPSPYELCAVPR
Cytochrome P450 2C19 (Homo sapiens), sequence (P33261 whole entry, looked up): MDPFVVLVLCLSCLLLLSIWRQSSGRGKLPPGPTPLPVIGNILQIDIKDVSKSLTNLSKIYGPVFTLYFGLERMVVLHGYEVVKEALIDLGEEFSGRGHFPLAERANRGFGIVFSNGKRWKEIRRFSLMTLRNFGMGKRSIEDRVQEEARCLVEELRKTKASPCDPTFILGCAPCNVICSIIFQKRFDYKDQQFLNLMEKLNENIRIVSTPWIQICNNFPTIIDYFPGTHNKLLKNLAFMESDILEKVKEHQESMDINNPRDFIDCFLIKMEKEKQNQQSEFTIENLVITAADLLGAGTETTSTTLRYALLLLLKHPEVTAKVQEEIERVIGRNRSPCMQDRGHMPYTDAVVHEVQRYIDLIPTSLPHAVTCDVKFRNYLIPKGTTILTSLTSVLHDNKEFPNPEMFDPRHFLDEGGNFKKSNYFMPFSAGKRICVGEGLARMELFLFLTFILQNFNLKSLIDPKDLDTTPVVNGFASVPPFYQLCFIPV

Take `COC(=O)N1CCC2(CC1)CN(c1ccccc1)C2`: the Potency in test [1] was > 11.4 µM (inactive); in test [5], > 46 µM (inactive); in test [9] it was 6.31 µM (active). In addition, the activity change, negative = inhibition is -2.49% (inactive) in test [2] and -0.409% (inactive) in test [10]. Besides, the Potency result in [3], in test [6], in test [7] and in test [8] was “inactive” in each case. Moreover, in test [4], the activity, negative = inhibition was 8.16% (inactive). In addition, the results for the max response in test [10] (setting [14]) and in [10] (setting [15]) were 4.45% and 2.93%, respectively. For the same compound, the result in test [11] was inactive.

As to `Cc1noc(C)c1C(=O)N1CCC2(CCCN(c3ccncc3)C2)CC1`, the Potency was > 11.4 µM (inactive) in [1] and > 46 µM (inactive) in test [5]. Also, the activity change, negative = inhibition in [2] is 6.75% (inactive); in test [10], 5.44% (inactive). The Potency result in [3], in [6], in [7] and in test [12] was “inactive” in each case. In addition, the activity, negative = inhibition in test [4] is 8.27% (inactive). For the same compound, the max response in test [10] (setting [14]) is 15.3%; in test [10] (setting [15]), 23.4%. Besides, the result in [11] was inactive.

With `O=C(c1ccncc1)N1CCC2(CC1)CN(Cc1cc(C(F)(F)F)cc(C(F)(F)F)c1)C2`, the Potency in [1] was > 11.4 µM (inactive); in test [5] it was > 46 µM (inactive); in test [8], 5.01 µM (active). Besides, the activity change, negative = inhibition was -5.95% (inactive) in [2] and 0.924% (inactive) in test [10]. For the same compound, the Potency entry in test [3], in test [6], in test [7] and in test [12] was “inactive” throughout. In addition, in test [4], the activity, negative = inhibition is -8.98% (inactive). For the same compound, the max response was found to be 9.27% in test [10] (setting [14]) and 16.4% in test [10] (setting [15]). For the same compound, the outcome in test [11] was inactive.

Regarding `O=C(c1cnccn1)N1CCC2(CC1)CN(C(c1ccccc1)c1ccccc1)C2`, the Potency in test [1] was > 11.4 µM (inactive); in test [3] it was 25.1 µM (active); in [5], > 46 µM (inactive); in test [12], 12.6 µM (active); in test [13], 6.31 µM (active). Moreover, the activity change, negative = inhibition was -2% (inactive) in test [2] and 1.71% (inactive) in [10]. Besides, the activity, negative = inhibition in [4] was -4.86% (inactive). Besides, the Potency entry in [6], in test [7] and in test [8] was “inactive” throughout. Besides, the max response in test [10] (setting [14]) is 6.7%; in [10] (setting [15]), 10.5%. Further, the result in test [11] was inactive.

Consider `c1ccc(-c2cccc(N3CCC4(CCNCC4)CC3)c2)cc1`, for which the Potency in test [1] was > 11.4 µM (inactive); in test [3], 15.8 µM (active); in test [5], > 46 µM (inactive). For the same compound, the figures for the activity change, negative = inhibition in [2] and in test [10] were -2.96% (inactive) and 2.27% (inactive), respectively. Further, in [4], the activity, negative = inhibition is -2.71% (inactive). Also, the Potency entry in test [6], in test [7] and in test [12] was “inactive” throughout. The max response in [10] (setting [14]) is -17%; in [10] (setting [15]), -12.4%. Further, the outcome in test [11] was inactive.

Consider `Cc1noc(C)c1C(=O)N1CCC2(CCCN(Cc3ccccc3)C2)CC1`, for which the figures for the Potency in test [1] and in [5] were > 11.4 µM (inactive) and > 46 µM (inactive), respectively. Besides, the values for the activity change, negative = inhibition in [2] and in test [10] were 3.01% (inactive) and 4.04% (inactive), respectively. Also, the Potency result in test [3], in test [6], in [7] and in test [12] was “inactive” each time. Further, in test [4], the activity, negative = inhibition is 4.66% (inactive). In addition, the max response came to 15.8% in [10] (setting [14]) and 21.7% in test [10] (setting [15]). Moreover, the outcome in test [11] was inactive.

For `CC(C)CN1CCCC2(CCN(S(=O)(=O)c3ccccc3)CC2)C1`, the Potency in test [1] was > 11.4 µM (inactive); in [5], > 46 µM (inactive). The activity change, negative = inhibition was 1.33% (inactive) in test [2] and 2.73% (inactive) in [10]. For the same compound, the Potency result in [3], in [6], in test [7] and in test [12] was “inactive” in each case. In addition, the activity, negative = inhibition in test [4] was 0.203% (inactive). In addition, the max response was found to be 12.5% in test [10] (setting [14]) and 15.5% in test [10] (setting [15]). The result in [11] was inactive.

Source of the values: PubChem BioAssay (NCATS).
